{"source": "PubChem BioAssay (NCATS)", "note": "Inconclusive results are not listed. Where a call stands in place of a potency, no number is given. Activity calls are given as the source filed them. Calls follow the shape of the dose curve; as a rule, active = well fitted curve in the direction sought with a large enough effect; inconclusive = small, poorly fitted or top-dose-only effect, or another doubt; inactive = no such curve, though single readings can be large; an effect the other way counts as inactive or inconclusive."}
{"molecular_target": "Phosphoglycerate kinase, glycosomal (Trypanosoma brucei brucei) (UniProt P07378)", "sequence (P07378 whole entry, looked up)": "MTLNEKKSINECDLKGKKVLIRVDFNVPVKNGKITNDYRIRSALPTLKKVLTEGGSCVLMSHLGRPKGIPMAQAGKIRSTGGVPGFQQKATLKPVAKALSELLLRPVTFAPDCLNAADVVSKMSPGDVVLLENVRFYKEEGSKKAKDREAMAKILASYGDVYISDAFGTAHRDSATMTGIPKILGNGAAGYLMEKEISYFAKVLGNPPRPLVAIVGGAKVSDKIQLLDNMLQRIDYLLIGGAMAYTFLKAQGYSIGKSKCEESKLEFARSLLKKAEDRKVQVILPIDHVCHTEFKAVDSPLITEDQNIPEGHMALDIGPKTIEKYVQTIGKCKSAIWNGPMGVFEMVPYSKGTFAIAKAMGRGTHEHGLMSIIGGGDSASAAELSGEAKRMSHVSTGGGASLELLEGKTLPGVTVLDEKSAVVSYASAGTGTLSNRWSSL", "experiment": "qHTS Validation Assay to Find Inhibitors of Phosphoglycerate Kinase (AID 504547); also: potency is read from the fitted curve at half-maximal effect", "details": "enzymatic PGK inhibition, coupled luminescence read-out; series mostly up to 57.5 µM", "in_short": "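Luminescence end-point (Kinase-Glo Plus, 10 min) after a 60 min room-temperature coupled reaction. GAPDH at 100nM final supplies 1,3-BPG to PGK. Buffer: 100mM TEA pH 7.6, 5mM MgCl2, 0.01% Tween-20. Wells lacking PGK served as controls.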"}
{"smiles": "Oc1ccc2c3c1O[C@H]1c4oc5ccccc5c4C[C@@]4(O)C(C2)N(CC2CC2)CCC314", "note": "(stereo not given in full)", "Potency": "inactive"}
{"smiles": "C=CCN1CCC23c4c5ccc(O)c4O[C@H]2C(=O)CC[C@@]3(O)C1C5", "note": "(stereo not given in full)", "Potency": "inactive"}
{"smiles": "C#CCN[C@H](C)Cc1ccccc1", "Potency": "inactive"}
{"smiles": "Cc1sc2ccccc2c1CC1=NCCN1", "Potency": "inactive"}
{"smiles": "Ic1ccccc1CNC1C2CCN(CC2)C1C(c1ccccc1)c1ccccc1", "note": "(stereo not given)", "Potency": "inactive"}
{"smiles": "COC(=O)N1CCN(C(=O)Cc2ccc(Cl)c(Cl)c2)C(CN2CCCC2)C1", "note": "(stereo not given)", "Potency": "inactive"}
{"smiles": "N[C@@H](CCl)C(=O)O", "Potency": "inactive"}
{"smiles": "CC(=O)NBr", "Potency": "inactive"}
{"smiles": "Oc1ccc2c3c1O[C@H]1c4[nH]c5ccccc5c4C[C@@]4(O)C(C2)N(CC2CC2)CCC314", "note": "(stereo not given in full)", "Potency": "inactive"}
{"smiles": "CCS(=O)(=O)Nc1cccc(C(=C2CCCCC2)c2cnc[nH]2)c1", "Potency": "inactive"}
{"smiles": "OCc1cnc[nH]1", "Potency": "inactive"}
{"smiles": "NC(Cc1cc(O)c(O)cc1O)C(=O)O", "note": "(stereo not given)", "Potency": "0.338 µM (active)"}
{"smiles": "CN1CCc2cccc(Cl)c2CC1", "Potency": "inactive"}
{"smiles": "NCCCP(=O)(O)O", "Potency": "inactive"}
{"smiles": "C[N+](C)(C)CC#CCOC(=O)Nc1cccc(Cl)c1", "Potency": "inactive"}
{"smiles": "C[C@H](Cc1ccc2c(c1)OC(C(=O)O)(C(=O)O)O2)NC[C@H](O)c1cccc(Cl)c1", "Potency": "inactive"}
{"smiles": "NNC(=O)c1ccc(O)cc1", "Potency": "inactive"}
{"smiles": "N[C@@]1(C(=O)O)CC[C@@H](C(=O)O)C1", "Potency": "inactive"}
{"smiles": "CC1(C(=O)O)C2CCC(O2)C1(C)C(=O)O", "note": "(stereo not given)", "Potency": "inactive"}
{"smiles": "NC(=O)COc1c(F)cc(SCCNS(=O)(=O)c2ccccc2)cc1F", "Potency": "inactive"}
{"smiles": "C[Se]C[C@H](N)C(=O)O", "Potency": "inactive"}
{"smiles": "CCCN(CCC)CCc1ccc(O)c(O)c1", "Potency": "inactive"}
{"smiles": "COc1ccc2[nH]cc(CCN)c2c1", "Potency": "inactive"}
{"smiles": "C[C@H](N)CN1CCc2ccc(Br)cc21", "Potency": "inactive"}
{"smiles": "NC(N)=NOCC[C@H](N)C(=O)O", "Potency": "inactive"}
{"smiles": "CCCN(CCC)[C@@H]1CCc2cccc(O)c2C1", "Potency": "inactive"}
{"smiles": "CC(Cc1ccc(OCC(=O)O)cc1)NCC(O)c1cccc(Cl)c1", "note": "(stereo not given)", "Potency": "inactive"}
{"smiles": "NNC(N)=O", "Potency": "inactive"}
{"smiles": "Nc1ccc(CCN2CCN(c3cccc(C(F)(F)F)c3)CC2)cc1", "Potency": "inactive"}
{"smiles": "NC(=O)c1ccc(OCC(O)CN2CC=C(c3ccc(F)cc3)CC2)cc1", "note": "(stereo not given)", "Potency": "inactive"}
{"smiles": "CCCCCCCCCCCCCC(=O)O[C@@H]1[C@@H](C)[C@@]2(O)[C@@H](C=C(CO)C[C@@]3(O)C(=O)C(C)=C[C@@H]23)C2C(C)(C)[C@@]21OC(C)=O", "note": "(stereo not given in full)", "Potency": "inactive"}
{"smiles": "NCC(CP(=O)(O)O)c1ccc(Cl)cc1", "note": "(stereo not given)", "Potency": "inactive"}
{"smiles": "NCC(O)c1cc(O)c(O)cc1F", "note": "(stereo not given)", "Potency": "21.3 µM (active)"}
{"smiles": "C/C(O)=C(\\C#N)C(=O)Nc1cc(Br)ccc1Br", "Potency": "inactive"}
{"smiles": "CC12NC(Cc3ccccc31)c1ccccc12", "note": "(stereo not given)", "Potency": "inactive"}
{"smiles": "C=CCN1CC[C@]23c4c5ccc(O)c4O[C@H]2/C(=N/NC(=O)c2ccccc2)CC[C@@]3(O)[C@H]1C5", "Potency": "inactive"}
{"smiles": "COc1ccc2[nH]c3c(c2c1)CCNC3", "Potency": "inactive"}
{"smiles": "CCOC(=O)c1ncn2c1[C@@H]1CCCN1C(=O)c1cc(OC)ccc1-2", "Potency": "inactive"}
{"smiles": "C[N+]1(C)CCN(c2ccccc2)CC1", "Potency": "inactive"}
{"smiles": "CN(C(=O)Cc1ccc(Cl)c(Cl)c1)C(CN1CCCC1)c1cccc(OCC(=O)O)c1", "note": "(stereo not given)", "Potency": "inactive"}
{"molecular_target": "phosphoglycerate mutase (Leishmania major) (UniProt Q4Q090)", "sequence (Q4Q090 1-553)": "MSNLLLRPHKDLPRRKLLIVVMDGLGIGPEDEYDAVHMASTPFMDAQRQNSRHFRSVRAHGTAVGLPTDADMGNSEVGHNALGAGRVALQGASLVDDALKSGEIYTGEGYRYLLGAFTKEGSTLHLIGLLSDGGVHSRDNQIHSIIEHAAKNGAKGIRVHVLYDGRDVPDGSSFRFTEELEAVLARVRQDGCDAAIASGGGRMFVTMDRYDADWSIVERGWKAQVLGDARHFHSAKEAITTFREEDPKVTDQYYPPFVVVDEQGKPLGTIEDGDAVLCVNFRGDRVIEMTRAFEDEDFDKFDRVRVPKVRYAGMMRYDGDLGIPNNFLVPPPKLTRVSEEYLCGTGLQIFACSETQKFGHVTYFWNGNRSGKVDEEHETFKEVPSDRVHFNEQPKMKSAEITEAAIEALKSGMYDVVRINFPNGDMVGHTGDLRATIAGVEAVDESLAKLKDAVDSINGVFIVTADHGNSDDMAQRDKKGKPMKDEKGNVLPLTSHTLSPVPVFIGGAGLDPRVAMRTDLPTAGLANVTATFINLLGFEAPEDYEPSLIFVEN", "experiment": "qHTS Validation Assay to Find Inhibitors of Phosphoglycerate Mutase (AID 504548);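 also: end-point luminescence from Kinase-GloPlus after the PGAM reaction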", "details": "biochemical enzyme activity; Potency: inhibition qHTS; series mostly up to 57.5 µM", "in_short": "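Inhibition of L. major PGAM was assessed by Kinase-GloPlus luminescence following a 45-minute room-temperature reaction with enzyme at 1.25nM final.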"}
{"smiles": "Ic1ccccc1CNC1C2CCN(CC2)C1C(c1ccccc1)c1ccccc1", "note": "(stereo not given)", "Potency": "inactive"}
{"smiles": "Oc1ccc2c3c1O[C@H]1c4[nH]c5ccccc5c4C[C@@]4(O)C(C2)N(CC2CC2)CCC314", "note": "(stereo not given in full)", "Potency": "inactive"}
{"smiles": "NC(Cc1cc(O)c(O)cc1O)C(=O)O", "note": "(stereo not given)", "Potency": "inactive"}
{"smiles": "CC1(C(=O)O)C2CCC(O2)C1(C)C(=O)O", "note": "(stereo not given)", "Potency": "inactive"}
{"smiles": "NC(=O)COc1c(F)cc(SCCNS(=O)(=O)c2ccccc2)cc1F", "Potency": "inactive"}
{"smiles": "CCCN(CCC)CCc1ccc(O)c(O)c1", "Potency": "inactive"}
{"smiles": "C[C@H](N)CN1CCc2ccc(Br)cc21", "Potency": "inactive"}
{"smiles": "NC(N)=NOCC[C@H](N)C(=O)O", "Potency": "inactive"}
{"smiles": "CC(Cc1ccc(OCC(=O)O)cc1)NCC(O)c1cccc(Cl)c1", "note": "(stereo not given)", "Potency": "inactive"}
{"smiles": "NNC(N)=O", "Potency": "inactive"}
{"smiles": "CCCCCCCCCCCCCC(=O)O[C@@H]1[C@@H](C)[C@@]2(O)[C@@H](C=C(CO)C[C@@]3(O)C(=O)C(C)=C[C@@H]23)C2C(C)(C)[C@@]21OC(C)=O", "note": "(stereo not given in full)", "Potency": "inactive"}
{"smiles": "NCC(O)c1cc(O)c(O)cc1F", "note": "(stereo not given)", "Potency": "inactive"}
{"smiles": "C/C(O)=C(\\C#N)C(=O)Nc1cc(Br)ccc1Br", "Potency": "inactive"}
{"smiles": "C=CCN1CC[C@]23c4c5ccc(O)c4O[C@H]2/C(=N/NC(=O)c2ccccc2)CC[C@@]3(O)[C@H]1C5", "Potency": "inactive"}
{"smiles": "C[N+]1(C)CCN(c2ccccc2)CC1", "Potency": "inactive"}
{"system": "not listed separately", "experiment": "Inducers of the Endoplasmic Reticulum Stress Response (ERSR) in human glioma: Validation (AID 504836)", "details": "human glioma cells, ER stress response reporter; series mostly up to 38.3 µM", "in_short": "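ERSR induction read as luciferase luminescence (Bright-Glo, 10 min at room temperature) in stably transfected human U87-MG glioma cells exposed to compounds for 16 h, using GRP78 as sensor.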"}
{"smiles": "Oc1ccc2c3c1O[C@H]1c4oc5ccccc5c4C[C@@]4(O)C(C2)N(CC2CC2)CCC314", "note": "(stereo not given in full)", "outcome": "inactive"}
{"smiles": "C=CCN1CCC23c4c5ccc(O)c4O[C@H]2C(=O)CC[C@@]3(O)C1C5", "note": "(stereo not given in full)", "outcome": "inactive"}
{"smiles": "C#CCN[C@H](C)Cc1ccccc1", "outcome": "inactive"}
{"smiles": "Cc1sc2ccccc2c1CC1=NCCN1", "outcome": "inactive"}
{"smiles": "Ic1ccccc1CNC1C2CCN(CC2)C1C(c1ccccc1)c1ccccc1", "note": "(stereo not given)", "outcome": "inactive"}
{"smiles": "COC(=O)N1CCN(C(=O)Cc2ccc(Cl)c(Cl)c2)C(CN2CCCC2)C1", "note": "(stereo not given)", "outcome": "inactive"}
{"smiles": "N[C@@H](CCl)C(=O)O", "outcome": "inactive"}
{"smiles": "CC(=O)NBr", "outcome": "inactive"}
{"smiles": "Oc1ccc2c3c1O[C@H]1c4[nH]c5ccccc5c4C[C@@]4(O)C(C2)N(CC2CC2)CCC314", "note": "(stereo not given in full)", "outcome": "inactive"}
{"smiles": "CCS(=O)(=O)Nc1cccc(C(=C2CCCCC2)c2cnc[nH]2)c1", "outcome": "inactive"}
{"smiles": "OCc1cnc[nH]1", "outcome": "inactive"}
{"smiles": "NC(Cc1cc(O)c(O)cc1O)C(=O)O", "note": "(stereo not given)", "outcome": "inactive"}
{"smiles": "CN1CCc2cccc(Cl)c2CC1", "outcome": "inactive"}
{"smiles": "NCCCP(=O)(O)O", "outcome": "inactive"}
{"smiles": "C[N+](C)(C)CC#CCOC(=O)Nc1cccc(Cl)c1", "outcome": "inactive"}
{"smiles": "C[C@H](Cc1ccc2c(c1)OC(C(=O)O)(C(=O)O)O2)NC[C@H](O)c1cccc(Cl)c1", "outcome": "inactive"}
{"smiles": "NNC(=O)c1ccc(O)cc1", "outcome": "inactive"}
{"smiles": "N[C@@]1(C(=O)O)CC[C@@H](C(=O)O)C1", "outcome": "inactive"}
{"smiles": "CC1(C(=O)O)C2CCC(O2)C1(C)C(=O)O", "note": "(stereo not given)", "outcome": "inactive"}
{"smiles": "NC(=O)COc1c(F)cc(SCCNS(=O)(=O)c2ccccc2)cc1F", "outcome": "inactive"}
{"smiles": "C[Se]C[C@H](N)C(=O)O", "outcome": "inactive"}
{"smiles": "CCCN(CCC)CCc1ccc(O)c(O)c1", "outcome": "inactive"}
{"smiles": "COc1ccc2[nH]cc(CCN)c2c1", "outcome": "inactive"}
{"smiles": "C[C@H](N)CN1CCc2ccc(Br)cc21", "outcome": "inactive"}
{"smiles": "NC(N)=NOCC[C@H](N)C(=O)O", "outcome": "inactive"}
{"smiles": "CCCN(CCC)[C@@H]1CCc2cccc(O)c2C1", "outcome": "inactive"}
{"smiles": "CC(Cc1ccc(OCC(=O)O)cc1)NCC(O)c1cccc(Cl)c1", "note": "(stereo not given)", "outcome": "inactive"}
{"smiles": "NNC(N)=O", "outcome": "inactive"}
{"smiles": "Nc1ccc(CCN2CCN(c3cccc(C(F)(F)F)c3)CC2)cc1", "outcome": "inactive"}
{"smiles": "NC(=O)c1ccc(OCC(O)CN2CC=C(c3ccc(F)cc3)CC2)cc1", "note": "(stereo not given)", "outcome": "inactive"}
{"smiles": "CCCCCCCCCCCCCC(=O)O[C@@H]1[C@@H](C)[C@@]2(O)[C@@H](C=C(CO)C[C@@]3(O)C(=O)C(C)=C[C@@H]23)C2C(C)(C)[C@@]21OC(C)=O", "note": "(stereo not given in full)", "outcome": "inactive"}
{"smiles": "NCC(CP(=O)(O)O)c1ccc(Cl)cc1", "note": "(stereo not given)", "outcome": "inactive"}
{"smiles": "NCC(O)c1cc(O)c(O)cc1F", "note": "(stereo not given)", "outcome": "inactive"}
{"smiles": "C/C(O)=C(\\C#N)C(=O)Nc1cc(Br)ccc1Br", "outcome": "inactive"}
{"smiles": "CC12NC(Cc3ccccc31)c1ccccc12", "note": "(stereo not given)", "outcome": "inactive"}
{"smiles": "C=CCN1CC[C@]23c4c5ccc(O)c4O[C@H]2/C(=N/NC(=O)c2ccccc2)CC[C@@]3(O)[C@H]1C5", "outcome": "inactive"}
{"smiles": "COc1ccc2[nH]c3c(c2c1)CCNC3", "outcome": "inactive"}
{"smiles": "CCOC(=O)c1ncn2c1[C@@H]1CCCN1C(=O)c1cc(OC)ccc1-2", "outcome": "inactive"}
{"smiles": "C[N+]1(C)CCN(c2ccccc2)CC1", "outcome": "inactive"}
{"smiles": "CN(C(=O)Cc1ccc(Cl)c(Cl)c1)C(CN1CCCC1)c1cccc(OCC(=O)O)c1", "note": "(stereo not given)", "outcome": "inactive"}
